Bioassay records as filed in PubChem BioAssay.
Pol kappa inh-1 = DNA polymerase kappa (human) inhibition; Q9UBT6; Potency, µM (series often up to 107 µM), for inactives: at the highest dose activity, negative = inhibition, hits mostly inhibitors; AID 588579; purified Pol kappa, fluorescent DNA synthesis assay, 10 min; 400,000 tested, 0.53% active; further: potency means the concentration at half of the fitted maximal effect; on the % scale 0 is the no-effect control and ±100 the full control effect
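10 nM Pol kappa was preincubated with compounds for 15 min at room temperature. Reaction started with 50 nM (final) substrate. Fluorescence read kinetically at 0 and 10 min.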
POLI inh = inhibitors of human DNA polymerase iota; Q9UNA4; Pol iota fluorescent replication assay, 10 min; Potency, µM (doses to about 115 µM), without a hit: top-dose activity, negative = inhibition, actives largely listed as inhibitors; 390,000 tested, 1% active; AID 588590; further: potency means the concentration at half of the fitted maximal effect
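Pol iota at 10 nM preincubated 15 min with compounds at room temperature; reaction started with fluorescent substrate, 50 nM final. Fluorescence read kinetically at 0 and 10 min; buffer-only wells as negative control.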
WRN helicase inh = blocks human WRN helicase; WRN helicase unwinding, fluorescent forked duplex, kinetic; Potency, µM (series often up to 114 µM), inactives show at the highest dose activity change, negative = inhibition, hits mostly inhibitors; 360,000 tested, 0.46% active; further: potency means the concentration at half of the fitted maximal effect; on the % scale 0 is the no-effect control and ±100 the full control effect; nearly all actives have a fitted effect of over 55% in size
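Enzyme (20 nM final) and test compound sit together 15 min at room temperature before substrate addition. Substrate is a single-forked duplex oligonucleotide (100 nM) labelled with fluorophore and quencher, with 2 mM ATP; helicase unwinding raises red fluorescence, read kinetically.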
Pol beta inh = blocks human DNA polymerase beta activity; Potency, µM (top dose mostly 114 µM), inactives show top-dose activity change, negative = inhibition, usual class: inhibitors; Pol beta primer extension/strand displacement, fluorescence kinetic; P06746; 340,000 tested, 1.3% active; further: potency means the concentration at half of the fitted maximal effect; on the % scale 0 is the no-effect control and ±100 the full control effect
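Kinetic readout of DNA synthesis with strand displacement by Pol beta. Compound and 10 nM enzyme sit 15 min at room temperature; 50 nM substrate starts the reaction, read immediately and at 10 min.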
Pol eta inh-1 = blocks human DNA polymerase eta activity; recombinant Pol eta, fluorescent DNA replication assay; Potency, µM (titrated, usually from 114 µM), for the others: top-dose activity change, negative = inhibition, most hits filed as inhibitors; Q9Y253; AID 588591; 390,000 tested, 1.2% active; further: potency means the concentration at half of the fitted maximal effect; on the % scale 0 is the no-effect control and ±100 the full control effect
Target sequence (Q9Y253 whole entry, looked up): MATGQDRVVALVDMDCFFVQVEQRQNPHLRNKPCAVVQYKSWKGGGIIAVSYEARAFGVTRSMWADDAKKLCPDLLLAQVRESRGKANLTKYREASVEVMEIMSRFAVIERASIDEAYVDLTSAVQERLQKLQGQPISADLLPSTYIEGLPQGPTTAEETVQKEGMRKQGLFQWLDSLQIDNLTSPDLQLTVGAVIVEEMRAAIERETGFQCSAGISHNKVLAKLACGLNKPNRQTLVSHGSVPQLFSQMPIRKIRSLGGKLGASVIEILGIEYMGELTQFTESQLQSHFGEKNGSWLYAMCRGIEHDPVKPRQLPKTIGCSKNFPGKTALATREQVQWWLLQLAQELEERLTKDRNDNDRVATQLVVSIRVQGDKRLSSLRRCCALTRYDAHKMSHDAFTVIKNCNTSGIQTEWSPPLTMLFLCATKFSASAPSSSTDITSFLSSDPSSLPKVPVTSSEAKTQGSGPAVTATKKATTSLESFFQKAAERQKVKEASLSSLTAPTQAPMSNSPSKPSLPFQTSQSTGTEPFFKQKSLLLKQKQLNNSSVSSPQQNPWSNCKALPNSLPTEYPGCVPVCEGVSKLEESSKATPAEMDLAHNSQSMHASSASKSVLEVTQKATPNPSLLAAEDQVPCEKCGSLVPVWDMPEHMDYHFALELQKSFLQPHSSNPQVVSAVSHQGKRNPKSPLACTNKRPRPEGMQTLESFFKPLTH
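Pol eta at 10 nM preincubated with compounds 15 min at room temperature; reaction started with fluorescent substrate (50 nM final) and read kinetically at 0 and 10 min.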
PI5P4K alpha inh = inhibitors of human PI5P4K alpha; P48426; PI5P4Kalpha enzyme, ADP-Glo luminescence, 60 min; stronger effect = lower value; max response, %; 330,000 tested, 1.2% active; active means max response of -50% or lower; inconclusive means between -30% and -50%; inactive means -30% or higher; further: value at the top dose of about 77 µM; on the % scale 0 is the no-effect control and ±100 the full control effect
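qHTS, 1536-well: enzyme/substrate mix, compound by pin tool, 5 microM ATP final; RT 60 min; ADP-Glo reagents 1 (45 min) then 2 (30 min); luminescence.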
Pol kappa inh-2 = confirmation of human DNA polymerase kappa inhibitors; shares compounds with Pol eta inh-1; purified Pol-kappa, fluorescent strand-displacement substrate; Potency, µM, most hits filed as inhibitors; 920 tested, 76% active; further: potency means the concentration at half of the fitted maximal effect
Pol eta inh-2 = confirmation of human DNA polymerase eta inhibitors; shares compounds with Pol eta inh-1; Pol eta primer extension, TAMRA/BHQ fluorescence, 10 min; Potency, µM, most hits filed as inhibitors; 2,600 tested, 64% active; AID 720502; further: potency means the concentration at half of the fitted maximal effect
Starred values were filed as active, the others as inactive; ? = inconclusive; / = no result shown; [ ] = dose if it differs, or a comment. Compounds with a hit are over-represented: about 2.8% of the library has one in this group of screens. Unless noted, the call rests on the fitted dose curve; in most records, active means well fitted curve in the direction sought with a large enough effect; inconclusive means small, poorly fitted or top-dose-only effect, or another doubt; inactive means no such curve, though single readings can be large; an effect the other way counts as inactive or inconclusive.

SMILES | Pol kappa inh-1 | POLI inh | WRN helicase inh | Pol beta inh | Pol eta inh-1 | PI5P4K alpha inh | Pol eta inh-2 | others
CCC1=C[C@@H]2CN(C1)Cc1c([nH]c3ccccc13)[C@@](C(=O)OC)(c1cc3c(cc1OC)N(C)[C@@H]1[C@@](O)(C(=O)OC)[C@H](OC(C)=O)[C@]4(CC)C=CCN5CC[C@]31[C@@H]54)C2 | 4.2%[19.4 µM] | / | / | / | / | / | /
O=C(O)c1cc([N+](=O)[O-])cc2c1C=Cc1ccccc1O2 | ? | ? | -4.5%[11.6 µM] | 56.2µM* | 28.2µM* | -8.7 | / | Pol kappa inh-2=?
Cc1cccc(-n2c3nc(=O)[nH]c(=O)c-3cc3cc([N+](=O)[O-])ccc32)c1 | -11.2% | ? | -34.8% | 29.2% | 20µM* | 11.3 | 47.8*
Cc1nn(CCc2nn[nH]n2)c2nc(-c3ccc(C4CCCCC4)cc3)cc(C(F)(F)F)c12 | -34.9% | 28.9% | ? | ? | 44.7µM* | 28.3 | ?
CCOc1ccc(NC(=O)Cn2nc3c(cc2=O)CC(C)CC3)cc1 (stereo not given) | -2.9%[60.1 µM] | -0.3% | / | 10.8% | -5.0% | / | /
Cc1ccc(NC(=O)Cn2c(=O)n(CCCCC(=O)NCCc3ccccc3)c(=O)c3ccccc32)c(C)c1 | 3.5% | 16.1% | / | 1.3% | 5.3% | / | /
O=C(Nc1nnc(-c2ccccc2F)s1)C1CCCO1 (stereo not given) | ? | 50.1µM* | -23.6%[57.1 µM] | 31.6µM* | 14.1µM* | ? | ?
Cc1ccc(-c2cc(C(=O)N3CCN(S(=O)(=O)c4ccc(Br)cc4)CC3)[nH]n2)c(C)c1 | -4.5% | 17.9% | / | 12.3% | -10.6% | / | /
COC(=O)C[C@H]1c2cc(C(F)(F)F)ccc2S(=O)(=O)N1C(C)C | 10.8% | 35.0% | / | / | / | / | /
CCCCCCCCC(=O)c1c(OC)oc(C=O)cc1=O | / | / | -12.7%[11.6 µM] | / | 22.4µM* | -83.9* | ? | Pol kappa inh-2=?
CC1CCC/C=C/C(=O)c2c(O)cc(O)cc2CC(=O)O1 (stereo not given) | 79.4µM* | 17.8µM* | -12.0%[11.6 µM] | -15.2% | 35.5µM* | 2.1 | 75.7*
Cc1cc(Cl)ccc1OCC(=O)Nc1c(Cl)ccc2nsnc12 | -6.6% | -17.5% | / | 11.0% | -3.9% | / | /
CC(C)c1ccc(NS(=O)(=O)c2ccc3[nH]cc(C(=O)N4CCCC4)c(=O)c3c2)cc1 | ? | 79.4µM* | / | ? | ? | / | 42.6*
NNc1nccc(Nc2ccccc2C(=O)O)n1 | ? | ? | ? | ? | 12.6µM* | -54.5* | ?
COc1ccc(C2C(=O)N(C3CCCCCC3)CC(=O)N2Cc2ccc(C)cc2)cc1OC (stereo not given) | -9.5%[60.1 µM] | 17.2% | / | -0.6% | -5.8% | / | /
COC(=O)CSc1nc(SC)nc2c1sc1nc(-c3ccco3)c3c(c12)CC(C)(C)OC3 | -7.8% | 45.1% | 3.2% | / | -6.1% | -7.3 | /
CC(Sc1nc2sc3c(c2c(=O)n1-c1ccccc1)CCCC3)C(=O)O (stereo not given) | -11.1% | -18.1% | -0.2% | 30.6% | -7.9% | 0.3 | /
O=C(/C=C/c1ccco1)c1ccc(NC(=O)C23CC4CC(CC(C4)C2)C3)cc1 | ? | ? | ? | 7.08µM* | 10µM* | -76.9* | ?
Cc1ccc2c(c1)Cc1c(nc(-c3ccc(Cl)cc3)nc1SCC(=O)N1CCCCC1)O2 | -33.5% | 12.5% | / | 13.1% | -3.8% | / | /
CC1=C(C(=O)OC2CCCC2)C(c2cccc(Cl)c2Cl)CC(=O)N1 (stereo not given) | 0.0% | -0.6% | / | -10.0% | -26.5% | / | /
CCOC(=O)Cn1c(=O)n(CC2CCCO2)c2nc(-c3ccc(OCC)cc3)nc(C(N)=O)c21 (stereo not given) | -1.0%[60.1 µM] | -5.5% | / | -0.8% | -11.8% | / | /
COc1cc(/C=C/C(=O)c2ccc(NS(=O)(=O)c3ccc(C)cc3)cc2)cc(OC)c1O | -12.9% | ? | ? | -14.4% | 10µM* | ? | ?
CCOc1ccc(CNC(=O)c2ccc3nc(Cc4ccc(OC)cc4)oc3c2)cc1OC | -7.7%[60.1 µM] | -1.3% | / | -18.2% | -17.2% | / | /
O=C(Cc1nnc(NC(=O)c2ccccc2)s1)N/N=C\c1ccc(O)c(O)c1 | 3.16µM* | 2.24µM* | 17.8µM* | 7.08µM* | 3.16µM* | -74.5* | 37.9* | Pol kappa inh-2=9.47*
COc1cccc(NS(=O)(=O)c2ccc3[nH]cc(C(=O)N(C)C4CCCCC4)c(=O)c3c2)c1 | -6.2%[60.1 µM] | ? | / | -12.5% | 56.2µM* | / | ? | Pol kappa inh-2=?
SMILES | Pol kappa inh-1 | POLI inh | WRN helicase inh | Pol beta inh | Pol eta inh-1 | PI5P4K alpha inh | Pol eta inh-2 | others
CCCN(c1c(C)n(C)n(-c2ccccc2)c1=O)S(=O)(=O)c1ccc(C)cc1 | 8.3% | -21.0% | / | 20.7% | -5.6% | / | /
CC(C)c1ccc(NC(=O)C2CCCN(S(=O)(=O)c3ccc4[nH]c(=O)oc4c3)C2)cc1 (stereo not given) | ? | ? | / | 2.4% | -5.1% | / | /
Cc1ccc(C)c(NC(=O)Cn2cc(S(=O)(=O)N3CCCC3)c(S(=O)(=O)N3CCCC3)c2)c1 | 0.5% | 29.6% | / | 28.5% | -16.8% | / | /
COc1cc([N+](=O)[O-])ccc1-c1ccc(/C=N\n2cnnc2)o1 | -15.3% | ? | -16.0% | ? | 7.9% | -17.1 | /
O=c1oc2c(F)cc(F)cc2cc1S(=O)(=O)c1ccc(F)cc1 | -3.6% | -14.7% | / | 26.6% | / | / | /
COc1cc(/C=C/c2[nH]c(=O)[nH]c(=O)c2[N+](=O)[O-])cc([N+](=O)[O-])c1O | -16.0% | ? | -12.7%[11.6 µM] | ? | 22.4µM* | -84.3* | 60.1* | Pol kappa inh-2=?
CC(SCc1cc(=O)n2c([nH]c3ccccc32)c1C#N)C(=O)O (stereo not given) | ? | ? | ? | -29.8% | ? | ? | ?
O=C(N/C=C/c1ccco1)OCc1ccccc1 | -43.1% | ? | -4.3%[11.6 µM] | ? | ? | -24.4 | ?
CCC1=NN2C(=N)/C(=C\c3cccn3-c3cccc(Cl)c3)C(=O)N=C2S1 | -43.3% | ? | -7.8%[11.6 µM] | 22.4µM* | 31.6µM* | -9.6 | ?
Cc1ccc(C)c(NC(=O)Cn2cnc3c(oc4ccccc43)c2=O)c1 | -2.8% | 29.1% | -7.2% | 34.6% | ? | 5.9 | / | Pol kappa inh-2=67*
Cc1cc(C=C2C(=O)c3ccccc3C2=O)c(C)n1-c1ccc(C(=O)O)cc1 | ? | 35.5µM* | ? | ? | 25.1µM* | -6.6 | ?
COc1ccc(Cl)cc1NC(=O)NCCc1c(C)nn(C)c1C | -4.7%[60.1 µM] | 18.9% | / | -3.3% | -15.9% | / | /
COc1ccc2c(c1)c(=O)oc1c(C)c(OCc3ccc(C(=O)O)cc3)ccc12 | -4.4% | ? | -9.9% | ? | ? | ? | /
COc1ccccc1OCCn1c(SCC(=O)O)nc2ccccc21 | 79.4µM* | ? | -4.6%[11.6 µM] | 28.2µM* | 22.4µM* | -3.4 | ? | Pol kappa inh-2=33.6*
O=C(O)c1cccc(-n2cccc2C=C2C(=O)c3ccccc3C2=O)c1 | -42.6% | ? | ? | ? | 15.8µM* | -11.2 | 75.7*
